# Screening data as filed in PubChem.
# AGP1 TOR yeast – modulators of AGP1-GFP expression in yeast TOR pathway, primary screen, cell-based, multiplex flow cytometry, S. cerevisiae, MLPCN library; 3 h; GFP as percent of DMSO wells; GFP response vs DMSO, % at 10 µM; actives 0.02% (n = 320,000);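 active = GFP response relative to DMSO above a set limit, near screen average plus 3 SD, cut at about 150% in these data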;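 note: median GFP channel fluorescence of the gated AGP1 strain per well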
# MEP2-GFP yeast – modulators of MEP2-GFP levels in yeast, primary screen, S. cerevisiae, multiplex flow cytometry, MLPCN library; S. cerevisiae MEP2-GFP strain, 3 h; 100% = DMSO control level; GFP response vs DMSO, % at 10 µM; actives 0.51% (n = 330,000); AID 2016, 2009;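 active = GFP response versus DMSO above a set limit, roughly screen mean plus 3 SD, cut at about 180% in these data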;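 note: median GFP fluorescence of the barcode-gated MEP2-GFP cells per well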
# CIT2-GFP yeast – modulators of CIT2-GFP expression in yeast, primary screen, S. cerevisiae, GFP fusion, multiplex flow cytometry, MLPCN library. S. cerevisiae CIT2-GFP strain, 3 h; 100 means same as DMSO wells. GFP response vs DMSO, % at 10 µM. actives 0.065% (n = 320,000);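 active = GFP response relative to DMSO above a set limit, near the screen mean plus 3 SD, cut at about 150% in these data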;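 note: ratio of well median GFP fluorescence to mean of DMSO wells on the plate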
# RPL19A TOR yeast – RPL19A-GFP expression modulators in yeast, primary screen, cell-based, S. cerevisiae, multiplex flow cytometry, MLPCN. S. cerevisiae RPL19A-GFP strain, 3 h; stronger effect = lower value. actives 0.3% (n = 330,000). AID 2025, 2009. percent response vs DMSO, % at 10 µM;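 active = percent response vs DMSO below 50%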;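 note: median channel GFP fluorescence of the barcoded RPL19A-GFP strain; ratio of sample median GFP to plate DMSO average so 100% = DMSO; lower means less RPL19A-GFP as with rapamycin TOR inhibition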
# LAP4 TOR yeast – modulators of LAP4-GFP expression in yeast, primary screen, S. cerevisiae, multiplex flow cytometry, MLPCN library; AID 2023, 2009; 3 h; median GFP as percent of DMSO wells; GFP response vs DMSO, % at 10 µM; actives 0.34% (n = 320,000);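 active = GFP response vs DMSO above a set limit, about the screen mean plus 3 SD, cut at about 150% in these data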
# LAP4 cherry2 – LAP4-GFP expression modulators in yeast, confirmation, cell-based, second cherry pick, flow cytometry | S. cerevisiae LAP4-GFP strain, 3 h | GFP response vs DMSO, % at 10 µM | shares compounds with LAP4 TOR yeast | actives 20% (n = 590);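 active = GFP signal as percent of the solvent control above about 150%, meaning raised reporter expression, limit read from the data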;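 note: ratio of well median GFP fluorescence to plate DMSO mean so 100% = DMSO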
# MEP2 cherry2 – modulators of MEP2-GFP levels in yeast, confirmation, S. cerevisiae, flow cytometry GFP, second cherry picks | GFP response vs DMSO, % at 10 µM | actives 10% (n = 590) | S. cerevisiae MEP2-GFP strain, 3 h | shares compounds with LAP4 TOR yeast;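 active = GFP signal above 150% of the solvent control wells, that is a rise of more than half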;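 note: median channel GFP fluorescence of all gated yeast cells per well; ratio of median GFP to plate DMSO average so 100% = DMSO level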
# RPL19A-GFP pick2 – RPL19A-GFP modulators in TOR pathway yeast, confirmation, cell-based, S. cerevisiae, flow cytometry, second cherry pick; S. cerevisiae RPL19A-GFP strain, 3 h; stronger effect = lower value; 100% means same as DMSO wells; shares compounds with LAP4 TOR yeast; GFP response vs DMSO, % at 10 µM; AID 2623, 2010; actives 3% (n = 590);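 active = under 65% GFP response relative to DMSO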;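 note: median GFP channel fluorescence per well over the all cells gate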
# CIT2-GFP pick2 – modulators of CIT2-GFP expression in yeast, confirmation, flow cytometry, second cherry pick, single plex; AID 2624, 2010; GFP response vs DMSO, % at 10 µM; S. cerevisiae CIT2-GFP strain, 3 h; DMSO control wells read 100%; actives 8% (n = 590); shares compounds with LAP4 TOR yeast;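 active = GFP response vs DMSO above about 150%, limit read from the data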;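 note: median green fluorescence per well over all gated yeast cells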
# AGP1 GFP CP2 – AGP1-GFP expression modulators, hit retest, confirmation, cell-based, flow cytometry, S. cerevisiae, cherry pick set 2; AID 2643, 2010; shares compounds with LAP4 TOR yeast; percent response vs DMSO, % at 10 µM; 590 tested, under 10 active; S. cerevisiae AGP1-GFP strain, 3 h;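 active = over 150 percent of DMSO response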;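 note: median GFP channel fluorescence over all cells without mother daughter split; sample median GFP divided by mean DMSO control so 100% equals DMSO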
# Yeast autofluor – compound autofluorescence in yeast s288c, dose response, artefact control for yeast TOR pathway GFP screen, s288c strain. S. cerevisiae s288c, 520 nm autofluorescence, flow cytometry, 3 h; stronger effect = higher value; zero means same as solvent-only cells. 610 tested, under 10 active. fluorescence change (kMESF span) at 33 µM. shares compounds with LAP4 TOR yeast;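 active = fluorescence span over the dose series, or activity score, above about 33, limit read from the data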
# s288c autofl DR – autofluorescence of compounds in yeast s288c, dose response, artefact control for yeast TOR pathway GFP screen, primary hits, KU SAR, s288c parental; shares compounds with LAP4 TOR yeast; S. cerevisiae s288c parental, compound autofluorescence, flow cytometry, 3 h; fluorescence change (span) at 33 µM; 110 tested, under 10 active;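 active = fluorescence change span, or the activity score built from it, above 25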
# TORC1 bypass – wild-type yeast growth inhibition sparing TORC1 bypass cells, mechanism study for yeast TOR pathway GFP screen, BY4741 wild type, TORC1 bypass strain | shares compounds with LAP4 TOR yeast | S. cerevisiae BY4741 spot growth rating, 48-72 h; stronger effect = lower value | growth rating (0-3) at 30 µM | 120 tested, under 10 active | AID 504456, 2011;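 active = growth rating at most 1 for wild type yeast while the TORC1 bypass strain still grows fully, rated 3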
# * marks the source's active call; other numbers are inactive results; u = inconclusive; x = no result shown; [ ] = remark or other dose. An excerpt weighted towards active compounds, which were near 0.93% of everything screened.
SMILES,AGP1 TOR yeast,MEP2-GFP yeast,CIT2-GFP yeast,RPL19A TOR yeast,LAP4 TOR yeast,LAP4 cherry2,MEP2 cherry2,RPL19A-GFP pick2,CIT2-GFP pick2,AGP1 GFP CP2,Yeast autofluor,others
COc1ccc(CCNC(=O)COC(=O)c2cc(=O)[nH]c3ccccc23)cc1,100.3,107.2,106.8,97.9,94.2,x,x,x,x,x,x,
Cc1cc(-c2ccco2)c(C#N)c2nc3ccccc3n12,56.1,103.7,50.9,58.6,115.9,117.2,136.2,66.3,126.5,72.6,x,
CCN(CC(=O)NC(C)(C)C)C(=O)COc1c(Cl)cc(Cl)c2ccc(C)nc12,85.5,97.0,81.3,87.5,227.0*,x,x,x,x,x,1,
COc1ccc(N=Cc2nc(-c3ccccc3)oc2OC(C)=O)cc1,101.0,97.9,89.5,102.8,119.9,x,x,x,x,x,0,
COc1ccc(Br)cc1C(=O)NC(=S)Nc1c(C)n(C)n(-c2ccccc2)c1=O,101.4,104.4,101.6,102.5,101.5,x,x,x,x,x,x,
Cc1cc(C(=O)COC(=O)c2ccc[nH]c2=O)c(C)n1-c1ccccc1F,41.4,115.9,84.5,55.0,137.7,155.3*,131.0,92.9,105.7,77.7,2.4,s288c autofl DR=1.17;TORC1 bypass=3
COc1ccc(NC(=O)c2cnn3c(C(F)(F)F)cc(-c4ccco4)nc23)cc1OC,27.1,250.1*[may fluoresce violet],u,x,85.0,x,x,x,x,x,x,
O=C(O)c1ccc(COc2ccccc2C=C2C(=O)c3ccccc3C2=O)cc1,92.8,101.0,89.6,102.4,104.4,110.2,110.0,100.6,108.5,97.4,0,
O=C(OCn1ncc(Br)c(Br)c1=O)c1ccc(F)cc1,80.9,85.5,x,89.8,235.9*,x,x,x,x,x,0.61,s288c autofl DR=0.36;TORC1 bypass=2
OCC[C@@H]1C[C@H](O)[C@@H](O)[C@@]2(OCCc3ccccc32)O1,80.8,88.8,70.4,96.8,102.6,x,x,x,x,x,x,
O=C(CSc1ccccn1)N/N=C/c1ccccc1[N+](=O)[O-],106.0,105.8,107.2,106.3,97.7,x,x,x,x,x,x,
Cc1ccc2nc(Cl)c3nnnn3c2c1,84.9,97.5,65.9,55.6,297.9*,x,x,x,x,x,3.13,s288c autofl DR=1.14;TORC1 bypass=0
O=C(CSc1nnnn1Cc1ccccc1)Nc1ccccc1,102.4,96.8,98.2,96.1,112.8,x,x,x,x,x,x,
COc1cccc(/C=N/Nc2ccc([N+](=O)[O-])cn2)c1O,99.4,113.4,97.0,96.6,155.7*,161.3*,113.5,94.0,105.7,90.9,0.51,
C=CCNC(=O)c1ccc(Cn2c(=S)[nH]c3cc4c(cc3c2=O)OCO4)cc1,88.3,96.1,78.4,90.2,80.8,x,x,x,x,x,x,
CC1=CC(=O)C(C(C)C)=C/C1=N/OS(=O)(=O)c1ccccc1,98.4,77.0,75.1,72.9,215.7*,x,x,x,x,x,2.75,
C/C(=N\NC(=O)c1cc2ccccc2cc1O)c1ccccn1,100.7,119.5,96.8,96.8,216.3*,x,x,x,x,x,1.63,
O=C(COc1ccccc1)NNC(=S)NC(=O)c1ccccc1,101.7,96.7,96.1,114.1,159.3*,x,x,x,x,x,2.04,
O=S1(=O)N=C2CCCN2C(c2ccc(F)cc2)N1 (configuration not stated),105.3,105.9,95.8,101.6,100.9,x,x,x,x,x,x,
COc1ccc(OC)c2sc(N3CCN(C(=O)c4ccc([N+](=O)[O-])s4)CC3)nc12,85.5,106.2,87.7,95.1,160.3*,136.3,143.2,97.2,147.4,99.5,x,
Cc1cc(C=C2C(=O)c3ccccc3C2=O)c(C)n1-c1ccc(C(=O)O)cc1,x,96.5,98.6,90.3,104.5,x,x,x,x,x,x,
Cc1ccc(Cl)cc1S(=O)(=O)N1CCC(C(=O)NC2CCN(Cc3ccccc3)CC2)CC1,103.6,107.4,105.6,101.7,96.0,x,x,x,x,x,x,
O=[N+]([O-])c1c(NC2CCCCC2)nc(NCc2ccccc2)nc1N1CCOCC1,x,x,x,x,x,x,x,x,x,x,x,TORC1 bypass=3
CCOc1ccccc1NC(=O)COC(=O)COc1c(Cl)cc(Cl)c2ccc(C)nc12,104.2,93.0,95.3,95.7,103.5,x,x,x,x,x,x,
COc1ccc(CCNC(=O)CN(c2ccccc2OC)S(=O)(=O)c2ccc(C)cc2)cc1,100.0,98.0,103.0,95.1,93.5,x,x,x,x,x,x,
Cc1cc(C)nc(SC2=CS(=O)(=O)c3ccccc32)n1,104.9,107.5,99.1,99.3,107.8,x,x,x,x,x,x,
COc1ccc(-c2nnc(SCC(=O)N(Cc3ccccc3)C(C)(C)C)o2)cc1OC,u,u,u,10.1*[may fluoresce violet],145.7,x,x,x,x,x,x,
O=C(Oc1ccnc2cc(Cl)ccc12)N1CCOCC1,95.2,108.3,103.5,101.0,99.2,100.0,98.2,98.5,97.2,98.8,0,
